Screening data (PubChem BioAssay)
Shown is part of a subset that was picked to be rich in hits.
Sa helicase inh: blocks Staphylococcus aureus DNA helicase. purified S. aureus helicase, fluorescence unwinding assay. inhibition, % (concentration not given with the values). 120,000 tested, 0.05% active; in the data active = inhibition above about 25%, passing the limit was not always enough
Sa growth inh: S. aureus growth inhibition | S. aureus RN4220 growth, OD600, 20 h, 42 °C; active compounds read low | relative growth, % (test concentration not listed) | 170,000 tested, 0.53% active;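 active = relative growth at most 50% at the other temperature and 20+ points below 30 °C, or under 10% at both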
Each line names hits and unclear results; the compound was inactive in the other large screens; ! = not active in a repeat.

O=C(COC(=O)c1cnccn1)c1ccc(C2CCCCC2)cc1	none
Cc1nc2c(C(=O)NCCc3ccccc3)c[nH]n2c(=O)c1Cc1ccc(F)cc1Cl	Sa growth inh -0.2 (no result: Sa helicase inh)
CN(C)S(=O)(=O)c1ccc(=S)[nH]c1	Sa growth inh 38
CCOC(=O)NC(=O)c1cn(Cc2ccco2)c(=O)n(Cc2ccccc2)c1=O	none (no result: Sa helicase inh)
O=c1c(-c2ccn(-c3ccccc3)n2)c(O)c2ccccc2n1-c1ccccc1	none
Cc1ccc(C)n1-c1ccsc1C(=O)O	Sa growth inh 46
CCOC(=O)c1ccc(N2CCN(c3cc(C)ccc3C)CC2)c(NC(=O)Nc2ccc(CC)cc2)c1	none (no result: Sa helicase inh)
NNc1nc(NN)nc(Nc2cccc(C(F)(F)F)c2)n1	none
Cc1ccc2cc(CN(CC3CCCO3)C(=O)C(F)(F)F)c3nnnn3c2c1C (stereo not drawn)	none
NC1CCN(c2nc3c(cc2F)c(=O)c(C(=O)O)cn3-c2ccc(F)cc2F)C1 (stereo not drawn)	Sa growth inh -1.0 (no result: Sa helicase inh)
Cc1ccc(/C(C#N)=C\c2cccs2)cc1	none
CCN1/C(=C\C=C2C(=O)OC(C)(C)OC2=O)Sc2ccccc21	none
CCC1CN(C(=O)NCc2ccccc2)c2ccccc2O1 (stereo not drawn)	none
Cc1ccc(Nc2c(-c3ccc(O)cc3)nc3cccc(C)n23)cc1	none (no result: Sa helicase inh)
O=S(=O)(c1ccc(Cl)cc1)C(F)(F)F	none
CC1CCCC/C1=N\NC(N)=O (stereo not drawn)	none
CCCCOc1ccc(Cn2c(=O)oc3ccccc32)cc1	none (no result: Sa helicase inh)
O=C(Nc1ccc(F)cc1)N1CCN(c2ccc3nnc(-c4ccc(F)cc4)n3n2)CC1	none (no result: Sa helicase inh)
COc1ccc(/C=N/N=C(N)N)cc1OC	none
CCn1cc(C(=O)O)c(=O)c2cc(F)c(N3CCN(C(=S)NC(=O)c4c(-c5ccccc5)noc4C)CC3)cc21	Sa growth inh 2.0
CCc1nnc(NC(=O)c2ccc(S(=O)(=O)N(C)C)cc2)o1	none
CCOc1ccc(CCNC(=O)c2ccc(CS(=O)Cc3cccc(Cl)c3)o2)cc1 (stereo not drawn)	Sa growth inh 23.6 (no result: Sa helicase inh)
Cc1nc(-c2ccccc2)sc1C(=O)N1CCCc2ccccc21	none (no result: Sa helicase inh)
CCNC(=O)c1ccc(-n2c(C)ccc2C)cc1	Sa helicase inh 29
CCNc1nc(SCC(=O)NC(=O)NCc2ccccc2)nc2sc3c(c12)CCN(C)C3	none (no result: Sa helicase inh)
COC(=O)C1C(=O)CC(=O)CC1c1ccco1 (stereo not drawn)	none
CN1CCCN(C(=O)c2sc3ccccc3c2Cl)CC1	none
COc1ccc(CCN(C)c2nc(N)c3c(N)nc(SCC(=O)O)cc3c2C#N)cc1OC	Sa growth inh 0.7
O=C(Nc1nnc(-c2ccccc2)o1)c1ccccc1	Sa growth inh 0.0
O=C(Nc1nc2ccccc2c(=O)s1)c1ccccc1	none (no result: Sa helicase inh)
CCC(=O)Nc1nc2ccc3nc(SC)sc3c2s1	none (no result: Sa growth inh)
Cc1cc(C)cc(Nc2cc(C)nc(-n3nc(C)cc3C)n2)c1	Sa growth inh -0.7
N#C/C(=C\c1ccco1)c1ccc(Cl)cc1	Sa growth inh 49 (no result: Sa helicase inh)
Cc1ccc(CNC(=O)c2c[nH]n3c(=O)c(Cc4ccc(F)cc4Cl)c(C)nc23)cc1	Sa growth inh 0.6 (no result: Sa helicase inh)
Cc1cc(C)c2c(=O)cc(CSCC(=O)Nc3nnc(C)s3)[nH]c2c1	Sa growth inh -0.5 (no result: Sa helicase inh)
COc1cc2cc3c4c(cc(OC)c(OC)c4c2cc1OC)CCN3C	Sa growth inh 6.6
Cc1ccc(N2Cc3ccccc3C2)cc1C	none
CN1CCN(c2c(F)cc3c(=O)c(C(=O)O)cn(CCF)c3c2F)CC1	none (no result: Sa helicase inh)
CCOC(=O)C1=C(C)NC(=S)NC1c1ccc(OCC(=O)N2CCCCC2)cc1 (stereo not drawn)	none
COCCN(Cc1nc2ccccc2c(=O)[nH]1)C(=O)c1ccc(C)cc1C	none
CCCCN(CC)S(=O)(=O)c1ccc(C(=O)Nc2nnc(COC)o2)cc1	Sa growth inh -0.5
O=C(NCC(c1ccc2c(c1)OCO2)N1CCN(c2ccccc2)CC1)C(=O)Nc1ccc(F)cc1 (stereo not drawn)	none (no result: Sa helicase inh)
COc1ccc(CN(C)C(=O)c2cccc(C)c2)cc1OC	none
CN(C1CCCCC1)S(=O)(=O)c1ccccc1	none (no result: Sa helicase inh)
CCc1n[nH]c(=S)n1/N=C/c1c(C)nn(-c2cccc(Cl)c2)c1Cl	none
COc1ccc(/C=C(\C#N)c2cccs2)cc1	Sa growth inh 47
CCCc1nc2cc3sc(CCC)nc3cc2s1	none
NCCN1C(=O)S/C(=C\c2ccc(Cl)c(Cl)c2)C1=O	Sa growth inh -0.6
CSc1nnc(SC)n1CCNC(=O)c1c(Cl)cccc1Cl	none (no result: Sa helicase inh)
CCC(C)NC(=O)Cn1c(=O)n(-c2ccc(Cl)c(Cl)c2)c(=O)c2c(C)c(C(=O)N(CC)CC)sc21 (stereo not drawn)	none (no result: Sa helicase inh)
CN(c1ccccc1)S(=O)(=O)c1ccc(C(=O)Nc2nnc(C(F)(F)F)o2)cc1	Sa growth inh 3.2
CO/N=C1\CN(c2nc3c(cc2F)c(=O)c(C(=O)O)cn3C2CC2)CC1CN (stereo not drawn)	Sa growth inh -1.0 (no result: Sa helicase inh)
CCn1c(CN2CCCCCC2=O)n[nH]c1=S	none
C=C1c2c(Cl)ccc(O)c2C(O)=C2C(=O)[C@]3(O)C(O)=C(C(N)=O)C(=O)[C@@H](N(C)C)[C@@H]3[C@@H](O)[C@H]12	Sa growth inh -0.9 (no result: Sa helicase inh)
CCN(CC)C(=O)COc1ccc(/C(C)=N/NC(=O)c2ccccc2O)cc1	none
COc1ccc(CCNC(=O)Cn2cnc3c(cnn3-c3ccccc3)c2=O)cc1OC	none
COc1cccc(OC)c1CN(C)C(=O)c1cnc(Oc2ccccc2)cc1C(F)(F)F	none (no result: Sa helicase inh)
C=C1c2cccc(O)c2C(O)=C2C(=O)[C@]3(O)C(O)=C(C(N)=O)C(=O)[C@@H](N(C)C)[C@@H]3[C@@H](O)[C@H]12	Sa growth inh 0.1 (no result: Sa helicase inh)
COc1cc2c(C#N)c(N(C)CCc3ccc(OC)c(OC)c3)nc(N)c2c(N)n1	none
Cc1n[nH]c(C)c1CCCOc1ccccc1	Sa growth inh 8.3
CN(CCOc1ccccc1)CCOc1ccccc1	none
O=S(=O)(CC(c1ccccc1)N1CCOCC1)c1ccc(Cl)cc1 (stereo not drawn)	none
CSc1ccc(S(=O)(=O)N(C)C)cc1	none
CCOc1ccc2nc(SCC(=O)N3CCCC3=O)sc2c1	none (no result: Sa growth inh)
COc1ccc(-c2cnc(C)o2)cc1S(=O)(=O)Nc1ccc(NC(C)=O)cc1	none (no result: Sa helicase inh)
O=C(Nc1nnc(-c2cccs2)o1)c1ccccc1	none (no result: Sa growth inh)
CCC(=O)N(C)c1nnc(-c2cccc(C)c2)s1	none
CC1CCc2cc(F)cc3c(=O)c(C(=O)O)cn1c23 (stereo not drawn)	none (no result: Sa helicase inh)
COc1ccc(C)cc1NC(=O)N(C(C)C)C1CCN(C(C)=O)CC1	none (no result: Sa helicase inh)
COC(=O)C1Cc2ccccc2CN1CN1C(=O)c2cc(Cl)c(Cl)cc2C1=O (stereo not drawn)	none
O=C(Nc1cccc(Br)c1)Nc1nc2c(s1)CCCCCC2	Sa growth inh 37.0 (no result: Sa helicase inh)
CC1(C)S[C@@H]2[C@H](NC(=O)Cc3ccccc3)C(=O)N2[C@H]1C(=O)O	Sa growth inh -0.9 (no result: Sa helicase inh)
CCOC(=O)c1ccc(N2C(=O)CC(N3CCN(C/C=C/c4ccccc4)CC3)C2=O)cc1 (stereo not drawn)	none
O=C1C(Sc2ncn[nH]2)=C/C(=N/S(=O)(=O)c2cccs2)c2ccccc21	Sa growth inh 1.4
COc1cc(C(=O)O)ccc1OCc1ccccc1	none
O=S(=O)(c1ccccc1)c1ccc(C(F)(F)F)cn1	none
COc1cccc(-c2nnc(NC(=O)c3ccc(S(=O)(=O)N4CCCCC4C)cc3)o2)c1 (stereo not drawn)	Sa growth inh 2.4
N=C1S/C(=C\c2ccc(F)cc2)C(=O)N1c1nccs1	Sa growth inh 5.1
CCCCS(=O)(=O)c1oc(-c2ccc(F)cc2)nc1S(=O)(=O)c1ccccc1	Sa growth inh 1.6 (no result: Sa helicase inh)
O=C(CC(c1ccccc1)c1cc(Cl)ccc1O)NCCCN1CCOCC1 (stereo not drawn)	none
Cc1ccc2ncnc(NC3CCCCC3)c2c1	none
COc1ccc(CCNC(=O)c2cc(C)nc3c2c(C)nn3-c2ccccc2)cc1OC	none (no result: Sa helicase inh)
O=C(O)Cn1ccccc1=O	Sa growth inh 44
CCOC(=O)c1ccc(NC2=CC(c3ccc(Br)cc3)N(c3ccc(C(=O)OCC)cc3)C2=O)cc1 (stereo not drawn)	none (no result: Sa helicase inh)
O=c1ccc(-c2ccc(Cl)cc2)n[nH]1	none
